From PubChem BioAssay (EPA / NIEHS) come the findings set out here.

SMILES strings stand for the structures. Active and inactive are the calls of the source. How the source made its calls: active means hit-call score of the fitted dose curve at least 0.9, where 1 is the maximum; inactive means score below 0.9.

One may read the AC50 as the midpoint of the concentration-response curve, whichever way the signal moves.

Assay [1] can be described thus: ATG_CRE_CIS: Attagene CIS-FACTORIAL HepG2 Assay for human cAMP Responsive Element (CRE) binding protein 3 (AID 2282926). The conditions noted are these: HepG2 CRE cis-reporter, Attagene multiplexed mRNA; actives raise or lower the signal. The procedure, abridged:
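Endogenous transcription factor activity read via CRE-regulated reporter transcripts in transfected HepG2 cells. After 24 h exposure, RNA was reverse-transcribed, amplified, fluorescently labelled and sized by capillary electrophoresis; gain or loss fitted against DMSO.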

Assay [2] deals with CCAAT/enhancer-binding protein beta (Homo sapiens) (UniProt P17676). Nature of the assay: ATG_C_EBP_CIS: Attagene CIS-FACTORIAL HepG2 Assay for human CCAAT/Enhancer Binding Protein (C/EBP) beta (AID 2282927). The conditions noted are these: HepG2 Attagene cis-factorial transcription factor reporter; actives raise or lower the signal. The procedure, abridged: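 HepG2, transient MRTU transfection, 24 h treatment. RT-PCR plus CE fluorescence; DMSO negative control, bidirectional fit.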

A short description of assay [3]: ATG_CMV_CIS: Attagene CIS-FACTORIAL HepG2 Assay for human CMV (Internal Marker) (AID 2282928).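 Further: endpoint acts as a background internal control marker rather than a target.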 The conditions noted are these: HepG2 CMV promoter reporter, transcription factor profiling; actives raise or lower the signal. The procedure, abridged:
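Reporter transcripts from transfected HepG2 cells are isolated after 24 h of chemical dosing, reverse-transcribed and amplified. Fragments labeled with 6-FAM are cut with HpaI and quantified by capillary electrophoresis; DMSO defines baseline.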

Assay [4] can be described thus: ATG_DR4_LXR_CIS: Attagene CIS-FACTORIAL HepG2 Assay for human Liver X Receptor (LXR), DR4 submotif (AID 2282929). The conditions noted are these: HepG2 Attagene DR4 cis-reporter, mRNA transcription; actives raise or lower the signal. The procedure, abridged: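 Transiently transfected HepG2 liver cells; cis-regulated reporters; 24 h dosing. RT-PCR plus CE read-out of reporter mRNA. DMSO baseline, bidirectional curve fitting.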

Assay [5] has as its target Aryl hydrocarbon receptor (Homo sapiens) (UniProt P35869). The experiment in a line: ATG_Ahr_CIS: Attagene CIS-FACTORIAL HepG2 Assay for human Aryl Hydrocarbon Receptor (Ahr) (AID 2282930). The conditions noted are these: HepG2 AhR cis-factorial reporter transcription; actives raise or lower the signal. The procedure, abridged: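 Endogenous factor activity is tracked through cis-promoter reporter units transfected into HepG2 cells. Transcript levels at 24 h are read by fluorescent RT-PCR and capillary electrophoresis, with activity in either direction scored relative to DMSO.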

Assay [6] is described as follows: ATG_AP_1_CIS: Attagene CIS-FACTORIAL HepG2 Assay for human Activator Protein 1 (AP-1) (AID 2282931). The conditions noted are these: HepG2 Attagene cis-factorial AP-1 reporter mRNA; actives raise or lower the signal. The procedure, abridged:
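We transfected HepG2 cells transiently with a set of cis-regulated reporter transcription units, dosed them for 24 h, and quantified reporter mRNA via RT-PCR and capillary electrophoresis, scoring gain or loss of signal relative to DMSO.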

Assay [7] can be described thus: ATG_AP_2_CIS: Attagene CIS-FACTORIAL HepG2 Assay for human Activator Protein 2 (AP-2) (AID 2282932). The conditions noted are these: HepG2 AP-2 cis-reporter, Attagene transcription factor profiling; actives raise or lower the signal. The procedure, abridged: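 Read-out: fluorescent reporter mRNA via RT-PCR and capillary electrophoresis, 24 h post-dose in transiently transfected HepG2. Endogenous factors drive cis-promoter reporters; gain or loss of signal fitted bidirectionally against DMSO.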

The nature of assay [8]: ATG_BRE_CIS: Attagene CIS-FACTORIAL HepG2 Assay for human Bone Morphogenetic Protein (BMP) Response Element (BRE) (AID 2282933). The conditions noted are these: HepG2 BMP response element reporter, Attagene transcription factor profiling; actives raise or lower the signal. The procedure, abridged:
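Transient MRTU transfection of human HepG2 liver cells; 24 h compound treatment; total RNA isolated, reverse-transcribed, PCR-amplified, 6-FAM labelled, HpaI-cut, capillary electrophoresis. DMSO = negative control/baseline, bidirectional fit.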

Assay [9] concerns the target Retinoic acid receptor alpha (Homo sapiens) (UniProt P10276). Nature of the assay: ATG_DR5_RAR_CIS: Attagene CIS-FACTORIAL HepG2 Assay for human Retinoic Acid Receptor Alpha (RARE), DR5 submotif (AID 2282934). The conditions noted are these: HepG2 Attagene cis-factorial RARE DR5 reporter, mRNA; actives raise or lower the signal. The procedure, abridged:
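After 24 h of chemical exposure, transiently transfected HepG2 cells were lysed for total RNA; the DR5-regulated reporter transcript was quantified via RT-PCR and capillary electrophoresis, with activity fitted bidirectionally against DMSO.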

Assay [10] has as its target Transcription factor E2F1 (Homo sapiens) (UniProt Q01094). The experiment in a line: ATG_E2F_CIS: Attagene CIS-FACTORIAL HepG2 Assay for human E2F Transcription Factor 1 (AID 2282935). The conditions noted are these: HepG2 Attagene cis-reporter, E2F reporter RNA transcripts; actives raise or lower the signal. The gist of the method:
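Transient MRTU transfection of HepG2; 24 h compound exposure; RNA → oligo(dT) RT → PCR → FAM label → HpaI cut → CE fluorescence. Gain/loss of signal fit against DMSO.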

The nature of assay [11]: ATG_E_Box_CIS: Attagene CIS-FACTORIAL HepG2 Assay for human Enhancer Box (E-box) (AID 2282936). The conditions noted are these: HepG2 E-box cis-reporter transcription, actives raise or lower the signal. The procedure, abridged:
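Transiently transfected HepG2, endogenous TF-driven reporters, 24 h dosing. Readout: RT-PCR plus capillary electrophoresis of fluorescent reporter fragments. Gain or loss of signal fitted bidirectionally against DMSO baseline.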

A short description of assay [12]: ATG_M_61_CIS: Attagene CIS-FACTORIAL HepG2 Assay for M61 Transcription Factor (Internal Marker) (AID 2282937). The conditions noted are these: HepG2 Attagene CIS-FACTORIAL M61 internal marker reporter; actives raise or lower the signal. The procedure, abridged: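 Multiplexed reporter mRNA assay, HepG2 human hepatoma cells, 24 h treatment. Signal: FAM-labelled, HpaI-digested RT-PCR fragments by CE. Fit: bidirectional, baseline DMSO.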

Assay [13] in a line: ATG_EGR_CIS: Attagene CIS-FACTORIAL HepG2 Assay for human Early Growth Response 1 (EGR1) (AID 2282938). The conditions noted are these: HepG2 Attagene CIS-FACTORIAL EGR reporter mRNA; actives raise or lower the signal. The procedure, abridged:
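Multiplexed cis-reporter system in human hepatoma HepG2 cells, transiently transfected. Cells are dosed for 24 h; reporter transcripts are amplified, fluorescently tagged and sized by capillary electrophoresis, with DMSO as negative control.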

Assay [14] can be described thus: ATG_M_19_CIS: Attagene CIS-FACTORIAL HepG2 Assay for M19 Transcription Factor (Internal Marker) (AID 2282939). The conditions noted are these: HepG2 Attagene CIS-FACTORIAL M19 internal marker reporter; actives raise or lower the signal. The procedure, abridged:
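Transfect HepG2 with MRTU reporter library → dose chemical, 24 h → isolate total RNA, reverse-transcribe with oligo(dT) → PCR, 6-FAM label, HpaI cut (2 h, 37 C) → capillary electrophoresis. Bidirectional fit vs DMSO.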

A short description of assay [15]: ATG_Ets_CIS: Attagene CIS-FACTORIAL HepG2 Assay for human Erythroblast Transformation Specific (ETS) (AID 2282941). The conditions noted are these: HepG2 ETS cis-reporter transcription, actives raise or lower the signal. The procedure, abridged: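 Bidirectional fit versus DMSO of reporter mRNA signal, detected by RT-PCR and capillary electrophoresis in HepG2 cells transiently transfected with cis-element reporters and dosed 24 h.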

Assay [16] addresses Hepatocyte nuclear factor 3-beta (Homo sapiens) (UniProt Q9Y261). Nature of the assay: ATG_FoxA2_CIS: Attagene CIS-FACTORIAL HepG2 Assay for human Forkhead box A2 (FOXA2) (AID 2282942). The conditions noted are these: HepG2 cis-reporter transcription factor activity, 24 h; actives raise or lower the signal. The gist of the method:
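Multiplexed cis-element reporter assay in transiently transfected HepG2. Twenty-four hours post-dosing, RNA was reverse-transcribed, amplified, FAM-labelled, HpaI-digested and separated by CE. Activity gain or loss relative to DMSO.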

A short description of assay [17]: ATG_FoxO_CIS: Attagene CIS-FACTORIAL HepG2 Assay for human Forkhead box O (FoxO) (AID 2282943). The conditions noted are these: HepG2 Attagene cis-reporter, FoxO element, mRNA; actives raise or lower the signal. The procedure, abridged:
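Transfected HepG2 reporter cells exposed to test chemical for 24 h; reporter RNA measured by reverse transcription, PCR and fluorescent capillary electrophoresis; curves fitted for increases and decreases against DMSO.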

A short description of assay [18]: ATG_GATA_CIS: Attagene CIS-FACTORIAL HepG2 Assay for human GATA Binding Protein (AID 2282944). The conditions noted are these: HepG2 GATA cis-element reporter, Attagene multiplex mRNA; actives raise or lower the signal. The gist of the method:
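Transient MRTU transfection, HepG2, 24 h compound exposure. Total RNA → oligo(dT) RT → PCR → 6-FAM primer extension → HpaI cut → CE. Bidirectional fit vs DMSO.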

The nature of assay [19]: ATG_GLI_CIS: Attagene CIS-FACTORIAL HepG2 Assay for human Zinc Finger Protein GLI1 (AID 2282945). The conditions noted are these: HepG2, Attagene cis-factorial reporter mRNA, GLI element; actives raise or lower the signal. The gist of the method:
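Transiently transfected HepG2 cells report endogenous transcription factor activity via cis-element-driven reporter units. After 24 h compound exposure, reporter mRNA was measured by RT-PCR with capillary electrophoresis; bidirectional fitting against DMSO baseline.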

Chain of Hepatocyte nuclear factor 3-beta (Homo sapiens) (Q9Y261 whole entry, looked up): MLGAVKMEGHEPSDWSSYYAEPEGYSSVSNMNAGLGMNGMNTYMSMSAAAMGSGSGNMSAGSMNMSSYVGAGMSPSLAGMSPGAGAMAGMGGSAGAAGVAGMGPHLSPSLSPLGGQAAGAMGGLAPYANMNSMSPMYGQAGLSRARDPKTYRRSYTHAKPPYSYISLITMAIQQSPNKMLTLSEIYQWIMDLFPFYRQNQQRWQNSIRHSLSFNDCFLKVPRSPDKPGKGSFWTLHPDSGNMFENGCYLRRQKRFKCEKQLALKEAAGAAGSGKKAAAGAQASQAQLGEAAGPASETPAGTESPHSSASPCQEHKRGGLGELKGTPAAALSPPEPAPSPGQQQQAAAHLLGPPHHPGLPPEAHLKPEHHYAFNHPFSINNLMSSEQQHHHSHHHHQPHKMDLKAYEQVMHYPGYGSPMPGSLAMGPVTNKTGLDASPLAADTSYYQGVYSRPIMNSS
Chain of Aryl hydrocarbon receptor (Homo sapiens) (P35869 whole entry, looked up): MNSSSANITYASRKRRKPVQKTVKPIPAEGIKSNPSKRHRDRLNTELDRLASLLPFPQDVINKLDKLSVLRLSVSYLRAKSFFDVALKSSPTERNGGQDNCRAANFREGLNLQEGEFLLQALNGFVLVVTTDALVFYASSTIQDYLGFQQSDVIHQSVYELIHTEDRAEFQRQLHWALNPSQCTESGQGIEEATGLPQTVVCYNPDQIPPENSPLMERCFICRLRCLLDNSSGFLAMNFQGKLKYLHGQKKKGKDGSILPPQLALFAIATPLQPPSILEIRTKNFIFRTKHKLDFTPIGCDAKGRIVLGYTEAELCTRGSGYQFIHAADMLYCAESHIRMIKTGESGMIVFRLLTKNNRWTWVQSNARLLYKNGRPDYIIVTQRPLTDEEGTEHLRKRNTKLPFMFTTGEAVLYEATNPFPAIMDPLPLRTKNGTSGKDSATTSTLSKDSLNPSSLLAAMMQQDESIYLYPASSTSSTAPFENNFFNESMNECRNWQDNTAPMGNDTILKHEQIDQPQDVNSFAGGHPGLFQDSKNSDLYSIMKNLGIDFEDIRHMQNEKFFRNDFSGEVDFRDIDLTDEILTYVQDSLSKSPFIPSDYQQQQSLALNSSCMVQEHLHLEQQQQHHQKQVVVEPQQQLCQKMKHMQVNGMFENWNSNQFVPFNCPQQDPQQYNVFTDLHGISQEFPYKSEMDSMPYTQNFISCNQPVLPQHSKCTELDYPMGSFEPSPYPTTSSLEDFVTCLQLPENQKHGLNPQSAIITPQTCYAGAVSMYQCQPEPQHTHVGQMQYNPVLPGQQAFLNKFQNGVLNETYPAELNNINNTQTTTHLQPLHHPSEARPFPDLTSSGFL
Chain of Retinoic acid receptor alpha (Homo sapiens) (P10276 whole entry, looked up): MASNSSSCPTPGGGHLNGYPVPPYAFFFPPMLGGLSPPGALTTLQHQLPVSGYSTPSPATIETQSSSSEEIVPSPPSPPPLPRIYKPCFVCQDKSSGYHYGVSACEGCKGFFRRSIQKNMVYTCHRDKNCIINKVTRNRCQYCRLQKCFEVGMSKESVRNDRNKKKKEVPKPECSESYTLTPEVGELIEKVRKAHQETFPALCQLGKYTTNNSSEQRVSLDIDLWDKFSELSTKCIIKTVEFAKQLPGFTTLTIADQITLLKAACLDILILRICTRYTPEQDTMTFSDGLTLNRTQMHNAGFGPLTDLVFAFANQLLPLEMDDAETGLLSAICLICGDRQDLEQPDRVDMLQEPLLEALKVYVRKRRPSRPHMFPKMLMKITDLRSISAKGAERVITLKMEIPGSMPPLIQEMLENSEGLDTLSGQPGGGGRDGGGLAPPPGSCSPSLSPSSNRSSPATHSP
Chain of Transcription factor E2F1 (Homo sapiens) (Q01094 whole entry, looked up): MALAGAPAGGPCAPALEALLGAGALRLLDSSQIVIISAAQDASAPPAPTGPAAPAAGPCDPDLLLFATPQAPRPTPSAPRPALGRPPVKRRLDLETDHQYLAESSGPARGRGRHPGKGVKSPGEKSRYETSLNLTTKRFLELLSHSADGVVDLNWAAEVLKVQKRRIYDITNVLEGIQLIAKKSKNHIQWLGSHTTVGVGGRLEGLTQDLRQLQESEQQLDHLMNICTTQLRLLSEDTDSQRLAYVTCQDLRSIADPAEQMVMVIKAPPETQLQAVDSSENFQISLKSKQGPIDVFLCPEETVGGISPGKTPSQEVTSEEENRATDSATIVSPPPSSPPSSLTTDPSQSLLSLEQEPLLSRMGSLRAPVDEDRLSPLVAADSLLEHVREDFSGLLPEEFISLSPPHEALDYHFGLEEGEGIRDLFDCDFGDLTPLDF
Chain of CCAAT/enhancer-binding protein beta (Homo sapiens) (P17676 whole entry, looked up): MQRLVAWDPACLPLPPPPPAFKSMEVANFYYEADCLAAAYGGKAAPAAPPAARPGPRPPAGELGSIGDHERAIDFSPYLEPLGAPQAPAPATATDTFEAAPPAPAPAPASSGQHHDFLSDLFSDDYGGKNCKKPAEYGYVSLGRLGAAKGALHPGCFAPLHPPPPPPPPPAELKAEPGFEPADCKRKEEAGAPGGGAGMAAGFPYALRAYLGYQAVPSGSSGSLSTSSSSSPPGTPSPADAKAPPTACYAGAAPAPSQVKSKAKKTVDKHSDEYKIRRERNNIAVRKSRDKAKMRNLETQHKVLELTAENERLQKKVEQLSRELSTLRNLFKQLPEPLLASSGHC

Regarding `Cc1ccc(C=O)s1`, the result in assay [1], in assay [2], in [3], in assay [4], in [5] and in assay [6] was inactive. In addition, the compound was classed as inactive in assay [7], in assay [8], in [9], in assay [10], in [11] and in [12]. Besides, the call in [13], in assay [14], in assay [15], in assay [16], in assay [17] and in assay [18] was inactive. The outcome in [19] was inactive.

For the compound `O=C1C(c2[nH]c3ccc(S(=O)(=O)O)cc3c2O)=Nc2ccc(S(=O)(=O)O)cc21`, the compound was classed as inactive in [1], in [2], in [3], in assay [4], in assay [6] and in assay [7]. Also, the compound was called inactive in [8], in [9], in assay [11], in [13], in assay [14] and in assay [15]. In addition, the call in [16], in assay [17] and in assay [18] was inactive. Moreover, the AC50 in assay [5] was 27.6 µM (active).

For `[Ca+2]`, the result in assay [1], in [2], in assay [3], in assay [4], in [5] and in assay [6] was inactive. The compound was called inactive in assay [7], in [8], in assay [9], in [10], in [11] and in [13]. Moreover, the compound was classed as inactive in assay [14], in [15], in [16], in assay [17], in assay [18] and in assay [19].

With `Nc1nc2ccc([N+](=O)[O-])cc2s1`, the result in assay [1], in assay [2], in [3], in assay [4], in assay [6] and in assay [7] was inactive. Moreover, the result in [9], in [10], in [11], in [12], in [13] and in assay [14] was inactive. Moreover, the compound was classed as inactive in assay [15], in assay [16], in [17], in [18] and in assay [19]. In addition, the half-maximal activity concentration (AC50) in assay [5] was 5.26 µM (active); in [8] it was 100 µM (active).

For the compound `CC(=O)c1c(C)cc(C(C)(C)C)cc1C`, the call in assay [1], in [2], in assay [3], in [4], in [5] and in assay [6] was inactive. Besides, the compound was called inactive in assay [7], in [8], in [9], in assay [10], in assay [11] and in assay [12]. For the same compound, the result in assay [13], in assay [14], in assay [15], in assay [16], in assay [17] and in [18] was inactive. Besides, in assay [19], the compound was called inactive.

As to `CO[Si](CCCn1c(=O)n(CCC[Si](OC)(OC)OC)c(=O)n(CCC[Si](OC)(OC)OC)c1=O)(OC)OC`, the compound was called inactive in assay [1], in assay [2], in assay [3], in [4], in assay [5] and in [6]. The result in assay [7], in assay [8], in assay [9], in assay [10], in assay [11] and in assay [13] was inactive. Also, the outcome in assay [14], in assay [15], in [16], in assay [17], in assay [18] and in assay [19] was inactive.

Turning to `CN1Cc2c(N)cccc2C(c2ccccc2)C1` (centres undefined), the call in assay [1], in assay [2], in [3], in assay [4], in assay [6] and in [7] was inactive. Besides, the outcome in assay [8], in assay [9], in assay [11], in assay [13], in assay [14] and in assay [15] was inactive. Besides, the result in [16], in [17] and in assay [19] was inactive. In assay [5], the concentration at half-maximal activity (AC50) was 59.1 µM (active).

Consider `CCN(CC)c1ccc(C(=C2C=CC(=[N+](CC)CC)C=C2)c2ccc(S(=O)(=O)O)cc2S(=O)(=O)[O-])cc1`, for which the call in assay [1], in assay [2], in assay [3], in [4], in assay [5] and in assay [6] was inactive. Moreover, the call in assay [7], in [8], in assay [9], in assay [10], in assay [11] and in assay [12] was inactive. Moreover, the result in [13], in assay [14], in assay [15], in [16], in [17] and in assay [18] was inactive. In addition, the compound was classed as inactive in [19].
